Some test systems named below: HCT-15 colon; HT29 colon; SNB-75 CNS; SNB-19 CNS; PC-3 prostate; SK-MEL-5 melanoma; UACC-62 melanoma; LOX IMVI melanoma; SK-MEL-28 melanoma; U251 CNS.
What all share (test): NCI-60 one-dose screen, 48 h (100 = growth as untreated, 0 = no growth, -100 = all killed)
What all share (conditions): 10 µM unless noted

Molecules are shown by their SMILES. The panel holds about 83,000 compounds, 20% with a hit somewhere; the sample as a whole holds those more often.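 Note: values are percent growth. 100 is the growth of untreated cells, values between 100 and 0 indicate rising inhibition; between -100 and 0 indicates cell death.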 Unmarked numbers belong to inactive results. Calls of active or inactive are those of the source. The calls were made as follows: active = growth percent below 10; inactive = the rest.

For `O=C(NC(Cc1ccccc1)C(=O)CCl)OCc1ccccc1` (stereo not given), the growth with HCT-15 colon is 58.6%; in the assay on HT29 colon, 53.6%; in the assay on SNB-75 CNS, 83.7%; in the assay on SNB-19 CNS, 82.2%; in the assay with PC-3 prostate, 67.5%; in the assay with SK-MEL-5 melanoma, 75.9%. Further, the growth with UACC-62 melanoma was 68%; in the assay with LOX IMVI melanoma, -7.12% (active); in the assay with SK-MEL-28 melanoma, 85.8%.
As for `Cc1cc(Nc2nc(N3CCOCC3)nc3ccccc23)n[nH]1`, the growth in the assay on HCT-15 colon was 38.7%; in the assay on HT29 colon, 68.4%; in the assay with SNB-75 CNS it was -15.3% (active); in the assay with SNB-19 CNS, 93.2%; in the assay with PC-3 prostate it was 59.9%; with SK-MEL-5 melanoma it was 79.9%. Also, the growth was 45.7% with UACC-62 melanoma, 63.3% in the assay on LOX IMVI melanoma and 72.2% in the assay on SK-MEL-28 melanoma.
As for `Nc1nc(-c2ccc(F)cc2)cc(-c2cnn(-c3ccccc3)n2)n1`, the growth in the assay on HCT-15 colon is 95.4%; in the assay on HT29 colon, 93.5%; in the assay on SNB-75 CNS, 100%; in the assay on SNB-19 CNS, 104%; with PC-3 prostate, 114%; with SK-MEL-5 melanoma, 104%. Besides, the values for the growth with UACC-62 melanoma, with LOX IMVI melanoma and in the assay with SK-MEL-28 melanoma were 91.1%, 97.2% and 107%, respectively.
In the case of `CCc1ccc(C(c2ccc(CC)cc2)C(Cl)(Cl)CCl)cc1`, the growth in the assay on HCT-15 colon is 89.7%; with HT29 colon, 76.8%; in the assay on SNB-75 CNS, 80.6%; in the assay with U251 CNS it was 89%; with PC-3 prostate, 80.5%; with SK-MEL-5 melanoma, 90%. The results for the growth in the assay with UACC-62 melanoma, with LOX IMVI melanoma and in the assay with SK-MEL-28 melanoma were 88.2%, 93.6% and 92.4%, respectively.
Regarding `C=C(CN1CCN(c2cccc(C(F)(F)F)n2)CC1)c1ccc(C(=O)Nc2ccccc2N)cc1`, the growth with HCT-15 colon is 12.9%; in the assay on HT29 colon, -23.3% (active); in the assay on SNB-75 CNS, 7.18% (active); with U251 CNS it was 23.1%; in the assay on PC-3 prostate, 22.6%; with SK-MEL-5 melanoma, -62.2% (active). Further, the growth in the assay with UACC-62 melanoma was 26.9%; in the assay on LOX IMVI melanoma, 8.1% (active).
As for `CN(CC(=O)N(Cc1ccc(C2CCCCC2)cc1)c1ccc(C(=O)NO)cc1)S(=O)(=O)c1c(F)c(F)c(F)c(F)c1F`, the growth is -35.4% (active) in the assay on HCT-15 colon; 0.552% (active) with HT29 colon; 84.5% with SNB-75 CNS; 48.8% in the assay on U251 CNS; 88.1% in the assay with PC-3 prostate; 99.6% with SK-MEL-5 melanoma. Also, the values for the growth in the assay on UACC-62 melanoma, in the assay on LOX IMVI melanoma and in the assay with SK-MEL-28 melanoma were 94.5%, -8.7% (active) and 86.8%, respectively.
Take `CN[C@@]12CC3(C=CC(=O)C=C3)O[C@]1(Cc1ccc(OC)cc1)N(C)C(=O)N2`: the growth in the assay on HCT-15 colon was -47.9% (active); with HT29 colon, 8.19% (active); in the assay on SNB-75 CNS it was 74.3%; with SNB-19 CNS it was 92.2%; in the assay with PC-3 prostate, 66.8%; with SK-MEL-5 melanoma, 77.1%. Moreover, the growth with UACC-62 melanoma is 54.7%; in the assay with SK-MEL-28 melanoma, 46.7%.
Regarding `COc1cccc(-n2cc(-c3nc(Nc4cc(C)[nH]n4)c4ccccc4n3)nn2)c1`, the growth is 29.7% in the assay on HCT-15 colon; 65.5% in the assay with HT29 colon; -10.2% (active) with SNB-75 CNS; 73.1% in the assay with SNB-19 CNS; -42% (active) in the assay on SK-MEL-5 melanoma; 50.8% in the assay with UACC-62 melanoma. For the same compound, the growth with LOX IMVI melanoma was 66.5%; in the assay with SK-MEL-28 melanoma, 64%.
For the compound `CCN(CC)CCCNc1cc(OC)cc2nc3cc(Cl)ccc3nc12`, the growth was -11.9% (active) with HCT-15 colon; -9.49% (active) in the assay with HT29 colon; -2.74% (active) in the assay with SNB-75 CNS; 4.3% (active) with U251 CNS; 2.49% (active) with PC-3 prostate; -99.5% (active) with SK-MEL-5 melanoma. In addition, the growth in the assay with UACC-62 melanoma was -80.6% (active); in the assay with LOX IMVI melanoma it was -58.7% (active); in the assay with SK-MEL-28 melanoma, -79.1% (active).
As to `C=CCSc1nnc(-c2ccc(C(C)(C)C)cc2)n1-c1cccc(C(F)(F)F)c1`, the growth was 17.7% with HCT-15 colon; 26.3% in the assay with HT29 colon; 80.5% with SNB-75 CNS; 32.6% in the assay on U251 CNS; 16.6% with PC-3 prostate; 37.4% with SK-MEL-5 melanoma. The growth in the assay on UACC-62 melanoma was 42.4%; with LOX IMVI melanoma, 47.1%; in the assay with SK-MEL-28 melanoma, 67.8%.
For the compound `CCN(CC)CC(C)Nc1ccc([N+](=O)[O-])c2sc3ccccc3c(=O)c12` (stereo not given), the growth with HCT-15 colon is 23.6%; with HT29 colon, 12%; in the assay with SNB-75 CNS, 36.3%; with U251 CNS, 28.4%; with PC-3 prostate, 14.6%; with SK-MEL-5 melanoma, 5.5% (active). In addition, the growth is 33.5% in the assay with UACC-62 melanoma and 14.7% with LOX IMVI melanoma.
In the case of `Cc1ccc2c(c1)n([O-])c1cc(Cl)ccc1[n+]2=O`, the growth with HCT-15 colon was 119%; in the assay with HT29 colon, 112%; with SNB-75 CNS, 91.3%; with U251 CNS, 110%; in the assay on PC-3 prostate, 93.6%; in the assay with SK-MEL-5 melanoma it was 107%. Also, the growth in the assay with UACC-62 melanoma is 89%; with LOX IMVI melanoma it was 129%; with SK-MEL-28 melanoma, 133%.
Turning to `CS(=O)(=O)c1ccc(-c2cnc3ccc(-c4cccc(S(C)(=O)=O)c4)nn23)cc1`, the growth in the assay on HCT-15 colon was 28.2%; in the assay on HT29 colon it was 33.7%; with SNB-75 CNS, 12.4%; in the assay on U251 CNS, 46.3%; in the assay on PC-3 prostate, 37.6%; in the assay on SK-MEL-5 melanoma, 38.3%. For the same compound, the growth in the assay with UACC-62 melanoma was 28.8%; in the assay with LOX IMVI melanoma, 12.3%; in the assay with SK-MEL-28 melanoma it was 52.5%.
Regarding `CCOC(=S)SCc1ccc(Cl)cc1`, the growth in the assay with HCT-15 colon is 94.8%; with HT29 colon, 103%; in the assay with SNB-75 CNS, 76.5%; with U251 CNS, 90.5%; in the assay on PC-3 prostate, 81.7%; in the assay with SK-MEL-5 melanoma it was 106%. In addition, the values for the growth with UACC-62 melanoma, in the assay with LOX IMVI melanoma and with SK-MEL-28 melanoma were 95.5%, 99.3% and 114%, respectively.
Regarding `Cc1ccc(/C=C2\Oc3cc(OCC(=O)c4ccc(Cl)cc4)ccc3C2=O)cc1`, the growth with HCT-15 colon is 93.1%; with HT29 colon, 104%; in the assay on SNB-75 CNS, 103%; with U251 CNS, 97.5%; with PC-3 prostate it was 428%; in the assay on SK-MEL-5 melanoma it was 86.3%. Further, the results for the growth with UACC-62 melanoma, in the assay on LOX IMVI melanoma and in the assay with SK-MEL-28 melanoma were 92.7%, 98.8% and 48.4%, respectively.
With `Cn1c2c(Cl)c(Cl)ccc2c2ccn3c(=O)c4ccccc4nc3c21`, the growth in the assay with HCT-15 colon is 102%; in the assay on HT29 colon it was 105%; in the assay on SNB-75 CNS, 91.6%; in the assay on U251 CNS it was 100%; in the assay on PC-3 prostate, 101%; with SK-MEL-5 melanoma it was 95.2%. For the same compound, the growth with UACC-62 melanoma was 90.6%; with LOX IMVI melanoma, 104%; in the assay on SK-MEL-28 melanoma it was 117%.

These data come from PubChem BioAssay (NCI).
